Values joined by “and” are separate entries in the source; they are usually repeats but may differ in a detail not shown here. Identical values can stand only once. Records with an inconclusive call do not appear. Values without a mark were called inactive. Active and inactive are the calls of the source. Calls follow the shape of the dose curve; as a rule, active = well fitted curve in the direction sought with a large enough effect; inconclusive = small, poorly fitted or top-dose-only effect, or another doubt; inactive = no such curve, though single readings can be large; an effect the other way counts as inactive or inconclusive.
Key:
[1] = biological target: Cellular tumor antigen p53 (Homo sapiens) (UniProt P04637); assay: Primary qHTS for small molecule compounds that upregulate eGFP-tagged delta133p53alpha (in N-terminal) cells. (AID 2060322); details: NCI-H358 eGFP-delta133p53alpha fluorescence, 24 h; activation: active compounds read high; also: nearly all actives have a fitted effect of over 75% in size; also: potency is read from the fitted curve at half-maximal effect;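 as to activation: cells pre-induced with doxycycline then dosed without doxycycline; series mostly up to about 56 µM; 0% = DMSO vehicle and 100% = reference activator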
Chain of Cellular tumor antigen p53 (Homo sapiens) (P04637 whole entry, looked up): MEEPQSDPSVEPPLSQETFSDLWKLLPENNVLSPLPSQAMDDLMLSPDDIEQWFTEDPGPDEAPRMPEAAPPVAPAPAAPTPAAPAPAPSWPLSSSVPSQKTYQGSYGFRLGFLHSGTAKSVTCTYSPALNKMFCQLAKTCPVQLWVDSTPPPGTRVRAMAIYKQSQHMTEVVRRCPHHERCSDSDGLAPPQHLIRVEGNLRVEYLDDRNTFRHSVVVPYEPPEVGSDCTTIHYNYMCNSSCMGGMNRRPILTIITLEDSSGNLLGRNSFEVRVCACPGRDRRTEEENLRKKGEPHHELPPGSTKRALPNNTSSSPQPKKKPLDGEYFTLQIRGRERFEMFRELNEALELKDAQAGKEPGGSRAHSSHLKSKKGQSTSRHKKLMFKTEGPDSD
How it was run: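 NCI-H358 cells pre-induced 24 h with 10 ng/ml doxycycline for eGFP-delta133p53alpha, plated dox-free and exposed 24 h at 37C to titrated compounds. Fixed, Hoechst-stained; gated GFP peak intensity by laser scanning cytometry, normalized to DMSO (0%) and 57.5 uM 5-azacytidine (100%).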

[2] = BET inhibitor-based combinations targeting novel dependencies in MECOM-rearranged (r) AML: SET-2 cell line (AID 2202231); details: SET-2 AML cells viability, CellTiter-Glo luminescence, 48 h; viability: active compounds read low, concentration not given here; also: nearly all actives have a fitted effect of over 35% in size; also: potency is read from the fitted curve at half-maximal effect;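 as to viability: plate controls were DMSO treated cells for no effect and wells without cells for full effect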
How it was run: (§1)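 Here, 11-point titrations of each agent were applied to 500 seeded cells and incubated 48 hr; CellTiter-Glo signal, scaled against DMSO and empty wells, was integrated as AUC, then Z-scored within the individual line.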

[3] = BET inhibitor-based combinations targeting novel dependencies in MECOM-rearranged (r) AML: MV-4-11 cell line (AID 2202233); also: nearly all actives have a fitted effect of over 45% in size; also: potency is read from the fitted curve at half-maximal effect
How it was run: (§2)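 Normalized to DMSO and empty-well controls, the luminescence data from CellTiter-Glo after 48 hr drug exposure were fitted across 11 concentrations. Reported metrics are area under the dose-response curve and its Z-transformed form.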

[4] = BET inhibitor-based combinations targeting novel dependencies in MECOM-rearranged (r) AML: UCSD-AML1 cell line (AID 2202235); also: nearly all actives have a fitted effect of over 40% in size; also: potency is read from the fitted curve at half-maximal effect
How it was run: as §2

[5] = BET inhibitor-based combinations targeting novel dependencies in MECOM-rearranged (r) AML: AML-194 cell line (AID 2202237; also: nearly all actives have a fitted effect of over 40% in size; also: potency is read from the fitted curve at half-maximal effect)
How it was run: as §1

[6] = BET inhibitor-based combinations targeting novel dependencies in MECOM-rearranged (r) AML: OCI-AML3 cell line (AID 2202232); details: Potency: OCI-AML3 viability; also: nearly all actives have a fitted effect of over 35% in size; also: potency is read from the fitted curve at half-maximal effect
How it was run: as §1

[7] = BET inhibitor-based combinations targeting novel dependencies in MECOM-rearranged (r) AML: HNT-34 cell line (AID 2202234); also: nearly all actives have a fitted effect of over 35% in size; also: potency is read from the fitted curve at half-maximal effect
How it was run: as §2

[8] = BET inhibitor-based combinations targeting novel dependencies in MECOM-rearranged (r) AML: AML-191 cell line (AID 2202236; also: nearly all actives have a fitted effect of over 35% in size; also: potency is read from the fitted curve at half-maximal effect)
How it was run: as §1

[9] = biological target: Retinaldehyde dehydrogenase 3 (Homo sapiens) (UniProt P47895); assay: qHTS for Inhibitors of the Aldehyde Dehydrogenase Family (ALDH1A3) Primary screen (AID 2061315);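 also: plate controls were DMSO vehicle for no effect and reference inhibitor for full effect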

For COc1ccc(C(=O)c2c(C)n(CCN3CCOCC3)c3cc(I)ccc23)cc1, the activation [1] was 27.2%, the Potency [2] was 13200 nM (active) and the Potency [3] was 8330 nM (active). The Potency [4] was “inactive” and the Potency [5] was 9340 nM (active).
With N=c1c2c(-c3ccccc3)c(-c3ccccc3)n(Cc3ccccc3)c2ncn1C1CCC(O)CC1 (stereo not given) the activation [1] was 11.7%, the Potency [6] was 8330 nM (active) and the Potency [3] was 742 nM (active). The Potency [7] was 2630 nM (active), the Potency [4] was 1320 nM (active) and the Potency [8] was 2630 nM (active). The Potency [5] was 4680 nM (active).
For C[C@@H]1C[C@@H]([C@H](O)CC2CC(=O)NC(=O)C2)C(=O)[C@@H](C)C1, the Potency [1] was 4.37 µM (active) and 968 nM (active), the Potency [2] was 296 nM (active) and the Potency [6] was 1660 nM (active). For the same compound, the Potency [3] was 525 nM (active), the Potency [7] was 263 nM (active) and the Potency [4] was 263 nM (active). For the same compound, the Potency [8] was 742 nM (active).
For C#C[C@]1(O)C=C[C@H]2[C@@H]3CCC4=CC(=O)CC[C@@H]4[C@H]3CC[C@@]21CC, the activation [1] was 10.7%, the viability [2] was 95.4% and the Potency [3] was 18600 nM (active). For the same compound, the Potency [4] was “inactive”.
In the case of Cc1sc2c(c1C)C(c1ccc(Cl)cc1)=NC(CC(N)=O)c1nnc(C)n1-2 (stereo not given), the activation [1] is reported as -1.12%, the Potency [2] is reported as 263 nM (active) and the Potency [6] is reported as 93.4 nM (active). For the same compound, the Potency [3] was 66.1 nM (active).
In the case of CC1=C(O)C(=O)C=C2C1=CC=C1[C@@]2(C)CC[C@@]2(C)[C@@H]3C[C@](C)(C(=O)O)CC[C@]3(C)CC[C@]12C, the Potency [1] is reported as 17.2 µM (active), the Potency [2] is reported as 934 nM (active) and the Potency [6] is reported as 742 nM (active). The Potency [4] was 1050 nM (active), the Potency [8] was 934 nM (active) and the Potency [5] was 1180 nM (active).
For C[C@]12CC[C@@H]3c4ccc(OC(=O)N(CCCl)CCCl)cc4CC[C@H]3[C@@H]1CC[C@@H]2OP(=O)(O)O, the activation [1] was -2.49% and -2.33%, the Potency [9] was “inactive” and the viability [2] was 112%. The Potency [6] was “inactive”, the Potency [3] was “inactive” and the Potency [7] was “inactive”. For the same compound, the Potency [8] was “inactive” and the Potency [5] was “inactive”.
In the case of CCN1C[C@]2(OC(=O)c3ccccc3NC(C)=O)CC[C@H](OC)[C@@]34[C@H]5CC6[C@@H](OC)C[C@](O)(C(C[C@@H]23)[C@@H]14)[C@@]5(O)[C@@H]6OC, the activation [1] is reported as 24.6%, the viability [2] is reported as 104% and the Potency [6] is reported as “inactive”. The Potency [7] was “inactive”, the Potency [4] was “inactive” and the Potency [8] was “inactive”. For the same compound, the Potency [5] was “inactive”.
With COc1ccc(C(=O)c2c(C)n(CCN3CCOCC3)c3ccccc23)cc1 the activation [1] was 1.02%, the Potency [2] was 8330 nM (active) and the Potency [3] was 2630 nM (active). For the same compound, the Potency [7] was 2350 nM (active) and the Potency [8] was 2630 nM (active).
In the case of Clc1ccccc1C(c1ccccc1)(c1ccccc1)n1cccn1, the activation [1] is reported as 8.55%, the viability [2] is reported as 90.1% and the Potency [6] is reported as “inactive”. For the same compound, the Potency [7] was “inactive” and the Potency [8] was “inactive”.
For Cc1sc2c(c1C)C(c1ccc(Cl)cc1)=N[C@@H](CC(=O)OC(C)(C)C)c1nnc(C)n1-2, the activation [1] was -35.4% and 15.6%, the Potency [6] was 263 nM (active) and the Potency [3] was 209 nM (active). For the same compound, the Potency [7] was 662 nM (active), the Potency [4] was 742 nM (active) and the Potency [8] was 662 nM (active).
In the case of O=S(=O)(F)Cc1ccccc1, the activation [1] is reported as 5.78%, the Potency [6] is reported as “inactive” and the Potency [7] is reported as “inactive”. The Potency [4] was “inactive” and the Potency [5] was “inactive”.
In the case of CN(C)CCN(C)CCc1ccc(Cl)c(Cl)c1, the activation [1] is reported as 12%, the viability [2] is reported as 103% and the Potency [6] is reported as “inactive”. For the same compound, the Potency [7] was “inactive” and the Potency [5] was “inactive”.
For COc1cccc2c1C(=O)c1c(O)c3c(c(O)c1C2=O)C[C@@](O)(C(=O)CO)CC3OC1CC(N2CCOC(OC)C2)C(O)C(C)O1 (stereo not given in full), the Potency [1] was 0.0276 µM (active), the Potency [6] was 4.7 nM (active) and the Potency [4] was 4.7 nM (active). The Potency [5] was 4.2 nM (active).
For Cc1ncc(OC[C@@]2(c3cccc(F)c3)C[C@H]2C(=O)Nc2ccc(F)cn2)c(C)n1, the activation [1] was -13.1%, the viability [2] was 92.7% and the Potency [4] was “inactive”. The Potency [8] was “inactive” and the Potency [5] was “inactive”.
In the case of CCCCCC[C@H]1C(=O)O[C@H](C)[C@H](NC(=O)c2cccc(NC=O)c2O)C(=O)O[C@@H](C)[C@@H]1OC(=O)CC(C)C, the activation [1] is reported as -21.7%, the Potency [3] is reported as 1320 nM (active) and the Potency [4] is reported as “inactive”. The Potency [5] was “inactive”.
With C[C@]12CCC(=O)C(O)=C1CC[C@@H]1[C@@H]2CC[C@]2(C)C(=O)CC[C@@H]12 the activation [1] was 6.69%, the Potency [7] was “inactive” and the Potency [4] was “inactive”. For the same compound, the Potency [5] was “inactive”.
With CSCC[C@@H](NC(=O)[C@@H](Cc1ccccc1)NC(=O)CNC(=O)CNC(=O)[C@@H](N)Cc1ccc(O)cc1)C(=O)O the activation [1] was 22.9%, the viability [2] was 119% and the Potency [6] was “inactive”. The Potency [3] was “inactive” and the Potency [8] was “inactive”.
In the case of COCC1(CO)C(=O)C2CCN1CC2 (stereo not given), the activation [1] is reported as -22.4%, the Potency [2] is reported as 26300 nM (active) and the Potency [3] is reported as 10500 nM (active). For the same compound, the Potency [4] was 5250 nM (active) and the Potency [5] was 10500 nM (active).
For CCCC[N+]1(C)[C@H]2CC(OC(=O)[C@H](CO)c3ccccc3)C[C@H]1[C@H]1O[C@H]12 (stereo not given in full), the activation [1] was -13.2%, the viability [2] was 109% and the Potency [7] was “inactive”. The Potency [4] was “inactive”, the Potency [8] was “inactive” and the Potency [5] was “inactive”.
With C=C1C[C@@H]2[C@H](CC[C@]3(C)C(=O)CC[C@@H]23)[C@@]2(C)C=CC(=O)C=C12 the activation [1] was -17.6%, the Potency [3] was 18600 nM (active) and the Potency [4] was “inactive”.

— PubChem BioAssay (NCATS)
